# Results published in PubChem BioAssay (NCI).
# Where “and” joins values, the source holds several entries; their conditions need not be identical. Equal entries are not always repeated. The panel holds about 83,000 compounds, 20% with a hit somewhere; the sample as a whole holds those more often.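 The test compound was applied at a single concentration to cells in 96-well plates for 48 hours, and percent growth was recorded.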 Calls of active or inactive are those of the source. The calls were made as follows: active = growth percent below 10; inactive = the rest.
# Key:
# Experiment in all cases: NCI-60 one-dose screen, 48 h (100 = growth as untreated, 0 = no growth, -100 = all killed)
# Settings in all cases: 10 µM unless noted
# [1] = test system: SK-MEL-2 melanoma
# [2] = test system: EKVX NSCLC
# [3] = test system: SN12C renal
# [4] = test system: UO-31 renal
# [5] = test system: TK-10 renal
# [6] = test system: ACHN renal
# [7] = test system: CAKI-1 renal
# [8] = test system: A498 renal
# [9] = test system: HL-60(TB) leukemia
# [10] = test system: CCRF-CEM leukemia
# [11] = test system: MOLT-4 leukemia
# [12] = test system: SR leukemia
# [13] = test system: RPMI-8226 leukemia
# [14] = test system: OVCAR-8 ovarian
# [15] = test system: OVCAR-5 ovarian
# [16] = test system: OVCAR-4 ovarian
# [17] = test system: SK-OV-3 ovarian
# [18] = test system: IGROV1 ovarian
# [19] = test system: OVCAR-3 ovarian
# [20] = test system: HS 578T breast
Compound,growth [1],growth [2],growth [3],growth [4],growth [5],growth [6],growth [7],growth [8],growth [9],growth [10],growth [11],growth [12],growth [13],growth [14],growth [15],growth [16],growth [17],growth [18],growth [19],growth [20]
CCCCCCCCCCCCCCCC[N+](C)(C)C,-67.6% (active) and -2.51% (active),-51.6% (active) and 29.3% (inactive),-87.8% (active),-82.3% (active) and 62.9% (inactive),-72.8% (active) and -39.9% (active),19.4% (inactive),-58.7% (active) and 18.4% (inactive),-58% (active) and 25.3% (inactive),-66.6% (active) and -38.9% (active),-51.4% (active) and 1.36% (active),-52.4% (active),-54.9% (active) and -48.6% (active),-14.9% (active) and -9.1% (active),0.0915% (active),-4.82% (active),-34.5% (active) and 17.2% (inactive),-55.5% (active) and 11% (inactive),-64% (active) and -56.6% (active),-85.4% (active) and -1.42% (active),-24.3% (active) and 2.19% (active)
CC(=O)Cc1ccc2c(c1)OCO2,112% (inactive),109% (inactive),101% (inactive),102% (inactive),110% (inactive),108% (inactive),96.9% (inactive),116% (inactive),77.4% (inactive),108% (inactive),121% (inactive),122% (inactive),113% (inactive),96.6% (inactive),94% (inactive),135% (inactive),107% (inactive),111% (inactive),110% (inactive),111% (inactive)
C/C(=C(\c1ccc(OCCN2CCOCC2)cc1)c1ccc(OC(=O)Cc2ccccc2)cc1)c1ccc(Cl)cc1,81.5% (inactive),95.4% (inactive),91.2% (inactive),85.5% (inactive),90.8% (inactive),112% (inactive),78.7% (inactive),96.8% (inactive),82.9% (inactive),84.9% (inactive),56.3% (inactive),114% (inactive),57.6% (inactive),97.7% (inactive),95.2% (inactive),98.5% (inactive),110% (inactive),106% (inactive),95.8% (inactive),104% (inactive)
CCOP(=O)(NC)OCC,124% (inactive),146% (inactive),106% (inactive),92.2% (inactive),129% (inactive),108% (inactive),111% (inactive),74.3% (inactive),73.9% (inactive),93.4% (inactive),127% (inactive),71.3% (inactive),92.8% (inactive),115% (inactive),91.5% (inactive),105% (inactive),104% (inactive),105% (inactive),99.5% (inactive),98.4% (inactive)
C[C@]12CC[C@H]3[C@@H](C[C@@H]4SC(Nc5cccc(F)c5)=N[C@@]45CC(=O)CC[C@]35C)[C@@H]1CCC2=O,21.8% (inactive),46.4% (inactive),28.5% (inactive),-26.9% (active),20.3% (inactive),1.56% (active),50.5% (inactive),22.9% (inactive),8.58% (active),4.95% (active),-3.78% (active),-11.9% (active),-22.3% (active),39.6% (inactive),65.5% (inactive),59.2% (inactive),-18.4% (active),60% (inactive),-5.24% (active),35.4% (inactive)
N#CCN(CC#N)[N+](=O)[O-],105% (inactive),104% (inactive),94% (inactive),101% (inactive),100% (inactive),110% (inactive),95.2% (inactive),95% (inactive),115% (inactive),85.2% (inactive),114% (inactive),100% (inactive),97.2% (inactive),109% (inactive),103% (inactive),111% (inactive),104% (inactive),121% (inactive),108% (inactive),89.5% (inactive)
CC1=C([Te]c2ccccc2)C(=O)c2ccccc2C1=O,9.62% (active),-38.6% (active),5.18% (active),-33.4% (active),-33% (active),-86.6% (active),-46.5% (active),-66% (active),12.7% (inactive),-44.9% (active),31.4% (inactive),21.4% (inactive),-32.9% (active),-15.9% (active),-72.3% (active),-72.4% (active),-37.8% (active),-21.5% (active),-77.5% (active),-22.4% (active)
O=C/C=C/c1ccco1,108% (inactive),100% (inactive),101% (inactive),88.9% (inactive),97.7% (inactive),109% (inactive),95.6% (inactive),96.9% (inactive),88.2% (inactive),100% (inactive),98.9% (inactive),99.4% (inactive),102% (inactive),100% (inactive),101% (inactive),105% (inactive),96.1% (inactive),106% (inactive),110% (inactive),107% (inactive)
Cc1cc2c(cc1-c1ccnc(/C=C/C(=O)O)c1)C(C)(C)CCC2(C)C,93.9% (inactive),86.1% (inactive),88% (inactive),62.1% (inactive),115% (inactive),81.6% (inactive),91.8% (inactive),73.7% (inactive),59.2% (inactive),95.7% (inactive),91.9% (inactive),77.9% (inactive),41.4% (inactive),79% (inactive),100% (inactive),104% (inactive),98.1% (inactive),100% (inactive),82.8% (inactive),59.6% (inactive)
CC1(C)N(Nc2ccccc2)C(=O)C2CCCN21 (stereo not given),84% (inactive),74.4% (inactive),91.5% (inactive),32.2% (inactive),59.6% (inactive),21% (inactive),6.09% (active),96.5% (inactive),-31.4% (active),18.5% (inactive),15.1% (inactive),14.2% (inactive),13.7% (inactive),87% (inactive),75.1% (inactive),70.8% (inactive),85.1% (inactive),72.7% (inactive),0.57% (active),85.9% (inactive)
C[C@]12CCc3sc(Nc4ccc(F)cc4)nc3C1=CC[C@@H]1[C@@H]2CC[C@]2(C)C(=O)CC[C@@H]12,76.8% (inactive),78.3% (inactive),73.8% (inactive),59.8% (inactive),94.4% (inactive),77.9% (inactive),68% (inactive),75.7% (inactive),49.8% (inactive),14% (inactive),15.8% (inactive),19.5% (inactive),2.21% (active),68.4% (inactive),100% (inactive),76.8% (inactive),90% (inactive),75.2% (inactive),24.1% (inactive),55.3% (inactive)
O=[N+]([O-])c1ccc2scc3c4ccccc4nc-3c2c1,-63.2% (active),37.1% (inactive),-36% (active),-85.4% (active),-53.7% (active),-97.5% (active),-40.6% (active),44.9% (inactive),1.24% (active),-12.3% (active),-11.7% (active),15.9% (inactive),-29.5% (active),-62.3% (active),-77.1% (active),-88.5% (active),45.8% (inactive),-59% (active),-99% (active),-2.07% (active)
CN(C)[C@@H]1C(=O)C(C(N)=O)=C(O)[C@@]2(O)C(=O)C3=C(O)c4c(O)ccc(Cl)c4[C@@](C)(O)[C@H]3C[C@@H]12,81.6% (inactive) and 24.7% (inactive),111% (inactive) and 98.3% (inactive),93.7% (inactive) and 103% (inactive),55.1% (inactive) and 82.1% (inactive),86.9% (inactive),70.9% (inactive) and 94.4% (inactive),73.1% (inactive) and 99.6% (inactive),92.2% (inactive) and 110% (inactive),100% (inactive),94.1% (inactive) and 101% (inactive),99.5% (inactive) and 121% (inactive),87.9% (inactive) and 82.8% (inactive),87% (inactive) and 91.1% (inactive),98.7% (inactive) and 91.7% (inactive),92.1% (inactive) and 94.8% (inactive),98.3% (inactive) and 98.6% (inactive),90.3% (inactive) and 95.8% (inactive),78.7% (inactive) and 87.2% (inactive),112% (inactive) and 102% (inactive),94.7% (inactive) and 91.7% (inactive)
